FBW7 act – FBW7 E3 ligase activators, primary screen, biochemical, AlphaScreen, human; F-box/WD repeat-containing protein 7 (Homo sapiens), Q969H0; hit rate 0.13% among 650,000; normalized activity (activation), % at 26.1 µM; AID 1259310, 2017; AlphaScreen FBW7–phospho-cyclin E peptide binding, activator screen; in the data active means normalized activity above about 1.9%;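 further: purified mutant Fbw7 with reduced substrate affinity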
TEAD-YAP block – TEAD-YAP interaction inhibition, primary screen, TEAD-YAP interaction inhibitor project, luminescence, HEK-TIYL cells | TEAD-Gal4/YAP UAS-luciferase luminescence | inhibition, % at 9.12 µM | hit rate 1.4% among 640,000; in the data active means inhibition above about 32%;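 further: 0% = median of test compound wells and 100% = reference inhibitor wells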
MITF inh – MITF inhibitors, primary screen, biochemical, AlphaScreen, human | hit rate 0.91% among 650,000 | AID 1259374, 2018 | AlphaScreen MITF homodimerization, bead proximity signal | inhibition, % at 2.6 µM | Microphthalmia-associated transcription factor (Homo sapiens), O75030; in the data active means inhibition above about 50%;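 further: 0% = vehicle wells with protein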
GPR151 activ – activators of human GPR151, primary screen, cell-based, PathHunter beta-arrestin, luminescence | activation, % at 11.2 µM | PathHunter beta-arrestin GPR151 cells | hit rate 1% among 650,000 | AID 1508602, 2020; in the data active means activation above about 4.9%;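 further: 0% = median of compound wells and 100% = cells with positive control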
Target sequence (Q8TDV0 whole entry, looked up): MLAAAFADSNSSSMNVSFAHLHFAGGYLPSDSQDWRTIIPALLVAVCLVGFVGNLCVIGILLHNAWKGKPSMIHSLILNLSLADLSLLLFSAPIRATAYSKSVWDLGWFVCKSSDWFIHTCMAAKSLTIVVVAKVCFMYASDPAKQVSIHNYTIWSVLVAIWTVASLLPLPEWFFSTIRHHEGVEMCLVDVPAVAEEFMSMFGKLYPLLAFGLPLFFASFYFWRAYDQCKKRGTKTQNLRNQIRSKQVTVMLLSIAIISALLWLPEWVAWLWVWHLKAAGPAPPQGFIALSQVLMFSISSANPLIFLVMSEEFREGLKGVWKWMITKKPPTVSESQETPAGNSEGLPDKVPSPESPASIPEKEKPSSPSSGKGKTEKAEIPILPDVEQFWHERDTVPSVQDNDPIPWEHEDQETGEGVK
GPR151 confirm – GPR151 activators, triplicate retest, confirmation, cell-based, PathHunter beta-arrestin, luminescence; AID 1508609, 2020; 6,700 tested, under 10 active; shares compounds with GPR151 activ; activation, % at 11.2 µM; GPR151 PathHunter beta-arrestin cells, 90 min; % of EA-reagent control over plate median;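 active means mean percent activation across replicates above the confirmation screen cutoff of 4.91%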
GPR119 counter – GPR119 activators in beta-arrestin cells, counter-screen for GPR151 activator project, cell-based, PathHunter beta-arrestin, luminescence, triplicate; shares compounds with GPR151 activ; hit rate 0.3% among 6,700; 90 min; 0 = compound-well median, 100 = enzyme-acceptor control; activation, % at 11.2 µM; AID 1508611, 2020;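 active means mean percent activation in the counterscreen above 29.09%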;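 further: counterscreen on off-target GPR119 to flag nonselective hits from the GPR151 activator screen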
The depositor's hits bear a star; x = not tested or not shown. Shown are actives, neighbours in structure and some others; about 3.4% of the full set was active somewhere.

SMILES	FBW7 act	TEAD-YAP block	MITF inh	GPR151 activ	GPR151 confirm	GPR119 counter
COc1cc(OC)cc(-c2nc(=S)[nH][nH]2)c1	0	11	-6	6.8*	1	10
CCN1CCN(C(CC(C)C)c2nnnn2Cc2ccc3c(c2)OCO3)CC1 (stereo unspecified)	0	-3	3	5.3*	1	6
COc1ccccc1C(=O)Nc1ccnn1C1CCN(C2CCCCC2)CC1	0	-3	5	5.1*	1	10
c1ccc(CNc2nc(NC3CCN(Cc4ccccc4)CC3)nc3c2ncn3C2CCCCC2)cc1	0	-9	27	-1	x	x
COc1ccc(CCNC(=O)C/C(C)=N/NC(=O)c2ccc3ccccc3c2)cc1OC	0	26	1	0	x	x
Cc1ncn(-c2ccc(Nc3ncc4cccc(-c5cncnc5)c4n3)cc2)n1	0	-23	6	-2	x	x
CCCS(=O)(=O)N1CCN(CC2CC=CCC2)CC1 (stereo unspecified)	0	10	32	0	x	x
O=S(=O)(c1ccccc1)N1CCC(N2CCCCCC2)CC1	0	1	28	2	x	x
C=CCNCCOCCOc1cccc(OCC)c1	0	-2	13	1	x	x
O=C(N/N=C/c1ccc(C(=O)O)cc1)C(=O)Nc1cccc(Br)c1	0	6	1	9.3*	0	0
Cc1nc2ccccn2c1C(=O)N/N=C/c1ccc(Cl)cc1Cl	0	11	-8	0	x	x
CN(C(=O)CCl)c1nc(-c2ccc(F)cc2)cs1	0	-2	-4	6.1*	0	2
CCc1ccc(OC(=O)c2ccc(C(=O)Oc3ccc(CC)cc3)nc2)cc1	0	9	-20	5.4*	0	-3
O=C(CNC1CCCCC1)Nc1c2c(nc3c1CCC3)CCC2	0	-7	40	0	x	x
C=CSc1sc(Cl)c(N2CCC3(CC2)OCCO3)c1[N+](=O)[O-]	0	-3	2	5.2*	0	-2
CCOC(=O)C1(CCc2ccccc2)CCN(C(=O)CSc2ncccn2)CC1	0	-7	5	5.6*	1	-3
O=C(CCCn1c2ccccc2c(=O)c2ccccc21)Nc1ccc(F)cc1	0	-12	-6	1	x	x
Cc1cc(C)c(C)c(S(=O)(=O)Nc2ccc(C(=O)NCc3ccccn3)cc2)c1C	1	-5	11	1	x	x
COc1ccc(C(=O)COC(=O)CCC(=O)Nc2ccc(Cl)c(Cl)c2)cc1	0	2	-6	2	x	x
Cc1cncc2c(S(=O)(=O)N3CC[C@@H](NC(=O)OC(C)(C)C)C3)cccc12	0	-6	16	0	x	x
N#Cc1ccc(C(=O)Nc2nnc(-c3ccccn3)o2)cc1	0	-10	24	-9	x	x
COc1ccc(-c2nc(NCCO)c3ncn(C4CCCCC4)c3n2)cc1	0	-4	12	6.0*	1	-4
CC1CCCN(S(=O)(=O)c2cccc(-c3cn4cccnc4n3)c2)C1 (stereo unspecified)	0	-2	2	5.0*	2	2
Cn1nnc2cc(NC(=O)Nc3ccc(Br)cc3)ccc21	0	-92	0	5.9*	0	1
Cc1cc(CSc2ccccc2)ccc1NS(C)(=O)=O	0	-26	4	5.3*	0	-4
FC(F)(F)c1ccccc1CN1CCN(Cc2ccc(Cl)cc2)CC1	0	-12	41	-1	x	x

From PubChem BioAssay
